From PubChem
DT40 TDP1 no CPT – qHTS for Inhibitors of human tyrosyl-DNA phosphodiesterase 1 (TDP1): qHTS in cells in absence of CPT; DT40 Tdp1-/- hTDP1 cells, no CPT, ATP luminescence, 48 h; Potency, µM (highest dose often 46.2 µM), actives largely listed as inhibitors; 15% of 420,000 active; AID 686978, 2013; also: nearly all actives have a fitted effect of over 55% in size
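No-CPT arm: Tdp1-/-;hTDP1 DT40 cells (400/well) plus compounds, incubated ≥48 hr at 37 °C. Readout CellTiter-Glo luminescence.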
KAT2A inh – qHTS Assay for Inhibitors of GCN5L2. Histone acetyltransferase KAT2A (Homo sapiens), Q92830. GCN5L2 HAT assay, ThioGlo1 CoA-SH fluorescence. Potency, µM (doses to about 58.9 µM), usual class: inhibitors. 0.21% of 390,000 active. AID 504327, 2011
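GCN5L2 (20nM final) in 50mM HEPES, 0.1mM EDTA pH 7.5, 0.01% Tween-20 was preincubated 15 min at room temperature with compound, then given ThioGlo1 (50uM), H3(1-25) peptide (75uM) and acetyl-CoA (70uM); CoA-thiol fluorescence (Ex340/Em540) was read at 0 and 20 min.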
VDR inh – Inhibitors of the vitamin D receptor (VDR): qHTS. VDR-SRC2-3 peptide fluorescence polarization, 2 h. Potency, µM, usual class: inhibitors. 0.93% of 400,000 active
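FP read-out; VDR + SRC2-3 coactivator peptide; 23 nl compound by pintool; 2 h RT incubation; reagents held at 4 deg C, protected from light.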
PLK1 PBD block – qHTS for Inhibitors of PLK1-PDB (polo-like kinase 1 - polo-box domain): Primary Screen. 2.8% of 360,000 active. Potency, µM, actives largely listed as inhibitors. Plk1 PBD binding of FITC phosphopeptide, fluorescence polarization. Serine/threonine-protein kinase PLK1 (Homo sapiens), P53350; also: series mostly up to about 57 µM; nearly all actives have a fitted effect of over 65% in size
Target sequence (P53350 whole entry, looked up, the tested form may be a part): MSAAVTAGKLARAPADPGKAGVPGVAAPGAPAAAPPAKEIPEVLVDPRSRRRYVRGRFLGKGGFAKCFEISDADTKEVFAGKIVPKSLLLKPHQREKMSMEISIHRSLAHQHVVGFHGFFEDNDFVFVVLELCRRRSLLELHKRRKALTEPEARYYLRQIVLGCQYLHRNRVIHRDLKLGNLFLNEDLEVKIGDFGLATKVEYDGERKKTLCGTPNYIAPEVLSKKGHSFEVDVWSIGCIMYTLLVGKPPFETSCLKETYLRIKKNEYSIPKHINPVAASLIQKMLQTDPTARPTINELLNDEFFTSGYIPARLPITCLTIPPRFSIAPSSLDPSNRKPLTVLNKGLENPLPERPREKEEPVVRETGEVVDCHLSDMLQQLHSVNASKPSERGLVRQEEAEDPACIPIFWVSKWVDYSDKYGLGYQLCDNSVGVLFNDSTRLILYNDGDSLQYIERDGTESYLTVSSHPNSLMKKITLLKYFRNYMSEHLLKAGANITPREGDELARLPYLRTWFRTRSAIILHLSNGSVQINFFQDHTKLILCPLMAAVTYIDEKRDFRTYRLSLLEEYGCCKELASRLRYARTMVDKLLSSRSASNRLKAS
TDP1 inh – qHTS Assay for Inhibitors of Tyrosyl-DNA Phosphodiesterase (TDP1) | Tyrosyl-DNA phosphodiesterase 1 (Homo sapiens), Q9NUW8 | Potency, µM (doses to about 130 µM), usual class: inhibitors | 0.28% of 350,000 active | recombinant TDP1, AlphaScreen DNA substrate cleavage; also: nearly all actives have a fitted effect of over 40% in size
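Here, a 5' biotin and 3' phosphotyrosine-FITC DNA oligonucleotide reports Tdp1 activity: intact substrate bridges AlphaScreen beads, while cleavage leaves a 3' phosphate and drops signal. All incubations at room temperature.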
TDP1 cell CPT – qHTS for Inhibitors of human tyrosyl-DNA phosphodiesterase 1 (TDP1): qHTS in cells in presence of CPT; chicken DT40 Tdp1-/-;hTDP1 cells + 20 nM CPT, ATP luminescence, 48 h; Potency, µM (series often up to 46.2 µM), usual class: inhibitors; 12% of 420,000 active; AID 686979, 2013; also: nearly all actives have a fitted effect of over 55% in size
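Chicken DT40 Tdp1-/- cells stably complemented with human TDP1 were seeded at 400 cells/well in medium containing 20 nM camptothecin, exposed to pin-transferred compounds, and grown at 37 °C for at least 48 hr. Viability was read as ATP luminescence.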
A number is an active result; - = inactive; ? = inconclusive; . = not tested or not shown; [ ] = dose if it differs, or a comment. Rows were chosen to be rich in hits. Some 18% of all compounds tested hit in one or more screens of this group. Calls follow the shape of the dose curve; as a rule, active = well fitted curve in the direction sought with a large enough effect; inconclusive = small, poorly fitted or top-dose-only effect, or another doubt; inactive = no such curve, though single readings can be large; an effect the other way counts as inactive or inconclusive.

SMILES	DT40 TDP1 no CPT	KAT2A inh	VDR inh	PLK1 PBD block	TDP1 inh	TDP1 cell CPT
O=C(Nc1ccc(Br)cc1)c1ccc(F)c(S(=O)(=O)N2CCc3ccccc32)c1	21µM	-	-	.	-	23µM
COc1ccccc1NC(=O)CSc1oc(-c2cccs2)nc1S(=O)(=O)c1ccccc1	?	-	-	.	-	?
CCCC(=O)NC1CCc2cc(OC)c(OC)c(OC)c2-c2ccc(OC)c(=O)cc21 (stereo unspecified)	0.0164µM	.	-	-	.	0.0164µM
CC(C)C[C@H]1CNC(=S)N1C[C@H]1CCCN1C[C@H](Cc1ccc(O)cc1)N1C[C@H](Cc2ccccc2)N(CC2CCCCCC2)C1=S	18.4µM	.	.	-	.	18.4µM
CCCCn1c(N)c(N(CCOC)C(=O)c2ccc(S(=O)(=O)N3CCC(C)CC3)cc2)c(=O)[nH]c1=O	-	-	-	-	-	-
CC(C)COC(=O)N1CCCCC1c1cc(C(=O)NCc2cccnc2)no1 (stereo unspecified)	-	.	.	-	.	-
Cc1nc(C(C)NC2CCN(c3cccc(NC(=O)c4ccncc4)c3)CC2)cs1 (stereo unspecified)	-	.	.	.	.	?
O=c1cc(CN2CCN(c3ccccc3F)CC2)c2c(ccc3ccccc32)o1	18µM	.	.	-	.	16µM
COc1ccccc1CNc1cc(-c2cccc(NS(C)(=O)=O)c2)ncn1	?	-	-	.	-	?
COc1ccc(C(=O)N[C@H](C(=O)OCCCOC(=O)[C@@H](NC(=O)c2ccc(OC)cc2)C(C)C)C(C)C)cc1	?	.	-	-	.	23µM
O=C(O)c1cc(O)ccc1-c1ccc(O)cc1	-	-	-	-	-	-
COc1ccc(CN2CCN(Cc3ccc(C(F)(F)F)cc3)CC2)c(OC)c1	15µM	-	-	-	.	21µM
COc1ccc(C(C(=O)NC2CCCC2)N(C(=O)c2ccoc2C)c2ccc(C)cc2)cc1 (stereo unspecified)	16µM	-	-	-	-	18µM
Cc1cc(C)n2nc(C(=O)OCC(=O)N3CC(C)CC(C)C3)nc2n1 (stereo unspecified)	-	-	-	-	-	-
CCn1c(=O)c2c(nc3n2CCN3c2ccc(OC)cc2)n(C)c1=O	-	-	-	.	-	?
O=C1C=CC(O)(c2cc(=O)c3c(O)cc(O)cc3o2)C=C1	0.517µM	-	31.6µM	-	-	0.366µM
CC(C)(C)OC(=O)C[C@H]1C/C=C\C[C@H](CC(=O)N(CCO)Cc2ccccc2)C(=O)N[C@@H](Cc2ccccc2)COC1=O	?	-	-	-	-	16.4µM
COc1ccc(CCNc2ncnc3sc(C(=O)N(C)C)c(C)c23)cc1OC	-	.	.	.	.	-[9.04 µM]
COc1cc(=O)n2c(c1C(=O)NC(C)c1ccco1)CCN(C(=O)c1cccc(C)c1C)CC2 (stereo unspecified)	-	.	.	.	.	0.16µM
N#Cc1c(NC(=O)C2CC(c3c(F)cccc3Cl)=NO2)sc2c1CCC2 (stereo unspecified)	0.21µM	-	-	?	-	?
FC(F)Sc1ccc(-n2c(-c3ccc(Cl)cc3)c[n+]3c2CCC3)cc1	15µM	-	-	-	-	12µM
O=C1C(=O)N(CCN2CCOCC2)C(c2ccccc2F)/C1=C(\O)c1ccc(S(=O)(=O)N2CCOCC2)cc1 (stereo unspecified)	-	-	-	-	.	-
CCOC(=O)c1cc2c(=O)n3ccccc3nc2n(Cc2ccco2)c1=NC(=O)c1cccc(Br)c1	?	?	-	.	-	16.4µM
COC(=O)c1ccsc1NC(=O)CCS(=O)(=O)c1ccc(Cl)cc1	18µM	-	-	-	.	?
CN(C(=O)c1cnn(-c2ncc3c(n2)-c2ccccc2CCC3)c1C1CC1)C1CCOC1 (stereo unspecified)	-	.	.	.	.	-
SMILES	DT40 TDP1 no CPT	KAT2A inh	VDR inh	PLK1 PBD block	TDP1 inh	TDP1 cell CPT
Cc1cccc(OCC(=O)Nc2cc(-c3nc4cc(Cl)ccc4o3)ccc2C)c1	?	.	.	.	.	7.1µM
CC(C)C(=O)C1=Cc2cccc([N+](=O)[O-])c2OC1N1CCOCC1 (stereo unspecified)	?	-	-	-	-	?
CC(=O)SC1CC2=CC(=O)CC[C@@]2(C)C2CC[C@@]3(C)[C@@H](CC[C@@]34CCC(=O)O4)C12 (stereo partly specified)	16.4µM	-	-	.	-	13µM
CC(=O)N1CCc2cc(Br)cc(S(=O)(=O)NCCc3cccc(C)c3)c21	?	-	-	.	-	?
CCN(C(=O)COC(=O)CN1C(=O)c2ccccc2C1=O)c1ccccc1	-	-	-	-	-	-
COc1ccccc1S(=O)(=O)N(C)C[C@@H]1OCc2cnnn2CCCC(=O)N([C@@H](C)CO)C[C@H]1C	-	.	.	-	.	-
Cc1ccc(N(Cc2cc(=O)[nH]c3ccccc23)C(=O)CCl)c(C)c1	15µM	-	-	?	.	15µM
Cc1cc(C)c2cc(CN(Cc3cccnc3)C(=O)c3ccc(F)cc3)c(Cl)nc2c1	15µM	-	-	-	-	18µM
CC(=O)OCC1OC(n2cnc3c(Cl)nc(Cl)nc32)C(OC(C)=O)C1OC(C)=O (stereo unspecified)	21µM	-	-	.	-	?
COc1ccc2c3c(c(=O)oc2c1)C1O[C@](c2ccsc2)(Cc2cc(C#N)ccc21)O3	.	-[12.7 µM]	.	.	.	.
O=C(Nc1cccs1)Nc1c(F)c(F)c(F)c(F)c1F	16µM	-	-	-	-	21µM
O=C(NCCc1ccc(Cl)cc1)C1CCN(Cc2cc3ccccc3n2Cc2ccccc2)CC1	18µM	-	-	.	-	23µM
O=C(COc1ccccc1)Nc1ccc2nc(SCC(=O)N3CCCC3)sc2c1	23µM	-	-	.	-	?
O=C(CSc1ccccn1)Nc1nonc1[N+](=O)[O-]	4.1µM	-	-	?	-	3.7µM
Cc1nc2ccn(Cc3cccs3)c(=O)c2cc1C(=O)NCc1ccc(Br)cc1	?	-	-	.	-	?
O=C(O)CCCC(=O)N1N=C(c2ccccc2)CC1c1ccc2c(c1)OCO2 (stereo unspecified)	-	-	-	-	-	-
COc1ccccc1NS(=O)(=O)c1ccc(C(=O)N2CCN(c3ccccn3)CC2)cc1	13µM	-	-	-	-	23µM
Nc1cc(N)nc(SCC(=O)Nc2ccc(Br)cc2Cl)n1	?	-	-	11µM	-	?
CCOc1ccc(NC(=O)CSc2nnc3c(n2)[nH]c2ccc(S(=O)(=O)N(C)C)cc23)cc1	?	.	-	.	.	-
CC(C)c1ccc(NC(=O)C2(C)Cc3c(-c4cccc(C(F)(F)F)c4)ccnc3O2)cc1 (stereo unspecified)	?	.	.	-	.	16µM
CCCCCOC(=O)c1ccc(Nc2nc(C(=O)OCC)nc3ccccc23)cc1	1.3µM	-	-	.	.	3.26µM
